Experimental findings from PubChem BioAssay (NCI) are described below.

The panel holds about 83,000 compounds, 20% with a hit somewhere; the sample as a whole holds those more often.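 Testing used 96-well plates and a 48-hour single-concentration exposure. Example: -40 means 40% of the starting cells died.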 Activity calls are given as the source filed them. Rule for the calls: active = growth percent below 10; inactive = the rest.

The test system of one test is SN12C renal. Description: NCI-60 one-dose screen, 48 h (100 = growth as untreated, 0 = no growth, -100 = all killed). To be noted: 10 µM unless noted.
With `CCCCn1cc(C(=O)/C(C#N)=C/c2cc3ccccc3nc2Cl)c2cc(OC)ccc21`, the growth was 79.2% (inactive).
For the compound `CC(=O)C1C(=O)N(C)C(=O)N(C)C1=O`, the growth is 104% (inactive).
As to `CC1(C)N=C(N)N=C(N)N1c1cccc(C(=O)Nc2cccc(S(=O)(=O)F)c2)c1`, the growth was 101% (inactive).
Consider `C[C@]12CC[C@@H]3C4=C(CC[C@H]3[C@@H]1CC[C@@H]2O)CC(=O)CC4`, for which the growth is 99.5% (inactive).
As to `Oc1ccccc1OB(Oc1ccccc1O)N(CCCl)CCCl`, the growth is 78.4% (inactive).
Turning to `NC(Cc1ccc2c(c1)OCO2)c1ccc2c(c1)OCO2` (centres undefined), the growth was 94% (inactive).
On the same count and under the same terms, for `COc1ccc(-c2ccc(OC)c(OC)c2OC)cc1` the value was 42.3% (inactive).
Still for that read-out and setting: the result for `CC[C@@]1(C2O[C@@H](C3O[C@@](O)(CC)[C@H](C)C[C@@H]3C)C[C@@H]2C)CC[C@H]([C@]2(C)CCC3(C[C@H](O)[C@@H](C)[C@@H]([C@H](C)[C@@H](OC)[C@H](C)C(=O)O)O3)O2)O1` (some centres undefined) reads 31% (inactive); that for `COc1ccc(C2=NN(c3ccccc3)C(c3sc(N(CCCl)CCCl)nc3Cl)C2)cc1` (centres undefined), 90.5% (inactive).
For `CSc1ccccc1NP1(=O)OCC(C)([N+](=O)[O-])CO1` (centres undefined), the growth is 98% (inactive).
`Cc1ccc(N)cc1[As]=[As]c1cc(N)ccc1C` (centres undefined): the growth is -86.5% (active).
Take `C/C(=N/OC(=O)N(C)C)c1cc(Cl)ccc1Cl`: the growth is 103% (inactive).
For `CCC(C)[C@H]1O[C@]2(C=C[C@@H]1C)C[C@@H]1C[C@@H](C/C=C(\C)[C@@H](OC3C[C@H](OC)C(O[C@H]4C[C@H](OC)[C@@H](O)[C@H](C)O4)[C@H](C)O3)[C@@H](C)/C=C/C=C3\CO[C@@H]4[C@H](O)C(C)=C[C@@H](C(=O)O1)[C@]34O)O2` (some centres undefined), the growth was 1.84% (active).
`CC1(C)N=C(N)N=C(N)N1c1ccc(CCCCc2ccc(S(=O)(=O)F)cc2)cc1`: the growth was 26.8% (inactive).
`Cc1ccc(C(=O)C2CN(C)CCC2(O)c2ccc(C)cc2)cc1` (centres undefined): the growth is 107% (inactive).
For the compound `O=S(=O)(O)c1ccc(-c2ccc([As](=O)(O)O)cc2)cc1`, the growth is 104% (inactive).
As to `O=[N+]([O-])c1cc([N+](=O)[O-])c(Cl)c(Cl)c1Cl`, the growth is 19.4% (inactive).
With `C=CCC1(CC)C(=O)NC(=S)NC1=O`, the growth is 93.4% (inactive).
As to `C/C(=N/OC(=O)N(C)C)c1ccc(Cl)cc1Cl`, the growth is 96.8% (inactive).
Turning to `CCC[CH2][Sn]([CH2]CCC)([CH2]CCC)[O]C(=O)CC`, the growth is -80.6% (active).
In the case of `O=C(NCc1ccc([N+](=O)[O-])cc1)Nc1ccc(S(=O)(=O)F)cc1`, the growth was 85.8% (inactive).
As for `n1nc(-c2nonc2-c2nn[nH]n2)n[nH]1`, the growth is 102% (inactive).
As for `CNC(=O)Oc1ccccc1-c1ccccc1`, the growth was 106% (inactive).
Same read-out and setting: the result for `CC1(C)N=C(N)N=C(N)N1c1ccc(OCCCCOc2ccc(S(=O)(=O)F)cc2)c(Cl)c1` reads 17.4% (inactive).
With `CCCCOC(=O)c1ccccc1C(=O)O.CCCCOC(=O)c1ccccc1C(=O)O.[Cu+2]`, the growth was 113% (inactive).
Turning to `O=[N+]([O-])c1ccc2cnn(CSP(=S)(c3ccccc3)c3ccccc3)c2c1`, the growth is 69.9% (inactive).
For `NC(=O)C(Cl)Cl`, the growth was 104% (inactive).
As for `CCN(CC)c1ccc(C=C2C(=O)NC(=S)NC2=O)cc1`, the growth was 91.8% (inactive).
As to `Clc1ccc(SSC(Cl)(Cl)Cl)cc1`, the growth was 102% (inactive).
Consider `[O]=[Sn]([CH]1CCCCC1)[CH]1CCCCC1`, for which the growth was -80.5% (active).
Regarding `ClCCN(CCCl)c1nc(Cl)c(C2CC(c3ccccc3)=NN2c2ccccc2)s1` (centres undefined), the growth is 90.4% (inactive).
Turning to `CC(=O)C1CCC2C3CC=C4CC(OC(=O)Cc5ccc(N(CCCl)CCCl)cc5)CCC4(C)C3CCC12C` (centres undefined), the growth is 96.6% (inactive).
On to `Cc1ccccc1O`, for which the growth was 105% (inactive).
Consider `O=[N+]([O-])c1ccccc1N1CCNCC1`, for which the growth was 97.1% (inactive).
The same measure, in the same setting: the result for `CC(=O)Nc1ccc(C=C2C(=O)NC(=O)NC2=O)cc1` reads 103% (inactive).

Another test deals with UO-31 renal. Described as above. The settings on record: 10 µM unless noted.
For `ClCCN(CCCl)C(c1ccccc1)c1ccc(Cl)cc1` (centres undefined), the growth was 104% (inactive).
Consider `CCCCn1cc(C(=O)/C(C#N)=C/c2cc3ccccc3nc2Cl)c2cc(OC)ccc21`, for which the growth was 61.6% (inactive).
Still for that read-out and setting: the result for `CCCCNCCc1ccccn1` reads 88.4% (inactive); that for `CC(=O)C1C(=O)N(C)C(=O)N(C)C1=O`, 96.1% (inactive).
With `CC1(C)N=C(N)N=C(N)N1c1cccc(C(=O)Nc2cccc(S(=O)(=O)F)c2)c1`, the growth was 78.5% (inactive).
On the same count and under the same terms, for `C[C@]12CC[C@@H]3C4=C(CC[C@H]3[C@@H]1CC[C@@H]2O)CC(=O)CC4` the value was 92% (inactive); for `Oc1ccccc1OB(Oc1ccccc1O)N(CCCl)CCCl`, 51.9% (inactive); for `NC(Cc1ccc2c(c1)OCO2)c1ccc2c(c1)OCO2` (centres undefined), 100% (inactive).
As for `COc1ccc(-c2ccc(OC)c(OC)c2OC)cc1`, the growth was 39.4% (inactive).
Regarding `CC1(C)N=C(N)N=C(N)N1c1ccc(CCCCc2ccc(S(=O)(=O)F)cc2)c(Cl)c1`, the growth was 59.9% (inactive).
As to `COc1ccc(C2=NN(c3ccccc3)C(c3sc(N(CCCl)CCCl)nc3Cl)C2)cc1` (centres undefined), the growth was 78.6% (inactive).
Consider `N#CC1c2ccccc2C=CN1C(=O)c1ccc(N(CCCl)CCCl)cc1` (centres undefined), for which the growth was 71% (inactive).
Consider `CSc1ccccc1NP1(=O)OCC(C)([N+](=O)[O-])CO1` (centres undefined), for which the growth is 78.3% (inactive).
For `Cc1ccc(N)cc1[As]=[As]c1cc(N)ccc1C` (centres undefined), the growth is -99.7% (active).
Turning to `C/C(=N/OC(=O)N(C)C)c1cc(Cl)ccc1Cl`, the growth was 77.4% (inactive).
On the same count and under the same terms, the result for `CCC(C)[C@H]1O[C@]2(C=C[C@@H]1C)C[C@@H]1C[C@@H](C/C=C(\C)[C@@H](OC3C[C@H](OC)C(O[C@H]4C[C@H](OC)[C@@H](O)[C@H](C)O4)[C@H](C)O3)[C@@H](C)/C=C/C=C3\CO[C@@H]4[C@H](O)C(C)=C[C@@H](C(=O)O1)[C@]34O)O2` (some centres undefined) reads 10.1% (inactive).
As for `CC1(C)N=C(N)N=C(N)N1c1ccc(CCCCc2ccc(S(=O)(=O)F)cc2)cc1`, the growth is 104% (inactive).
`Cc1ccc(C(=O)C2CN(C)CCC2(O)c2ccc(C)cc2)cc1` (centres undefined): the growth was 99.6% (inactive).
On to `O=S(=O)(O)c1ccc(-c2ccc([As](=O)(O)O)cc2)cc1`, for which the growth is 89.1% (inactive).
In the case of `O=C1NC(=O)C(CN2C(=O)C3(c4ccccc42)[C@H](Cl)C(=O)N3c2ccccc2)C(=O)N1` (some centres undefined), the growth was 69.2% (inactive).
Regarding `O=[N+]([O-])c1cc([N+](=O)[O-])c(Cl)c(Cl)c1Cl`, the growth was -63.2% (active).
As to `C=CCC1(CC)C(=O)NC(=S)NC1=O`, the growth was 83.7% (inactive).
With `C/C(=N/OC(=O)N(C)C)c1ccc(Cl)cc1Cl`, the growth was 80.8% (inactive).
Take `CCC[CH2][Sn]([CH2]CCC)([CH2]CCC)[O]C(=O)CC`: the growth was -90.4% (active).
For the compound `O=C(NCc1ccc([N+](=O)[O-])cc1)Nc1ccc(S(=O)(=O)F)cc1`, the growth is 61.2% (inactive).
Regarding `n1nc(-c2nonc2-c2nn[nH]n2)n[nH]1`, the growth is 92.5% (inactive).
For the compound `CNC(=O)Oc1ccccc1-c1ccccc1`, the growth is 81.8% (inactive).
For `CC1(C)N=C(N)N=C(N)N1c1ccc(OCCCCOc2ccc(S(=O)(=O)F)cc2)c(Cl)c1`, the growth is 67.7% (inactive).
Take `CCCCOC(=O)c1ccccc1C(=O)O.CCCCOC(=O)c1ccccc1C(=O)O.[Cu+2]`: the growth is 96.5% (inactive).
As to `O=[N+]([O-])c1ccc2cnn(CSP(=S)(c3ccccc3)c3ccccc3)c2c1`, the growth is 58.9% (inactive).
Same read-out and setting: for `NC(=O)C(Cl)Cl` the value was 94.6% (inactive).
Consider `CCN(CC)c1ccc(C=C2C(=O)NC(=S)NC2=O)cc1`, for which the growth is 76.1% (inactive).
As to `Clc1ccc(SSC(Cl)(Cl)Cl)cc1`, the growth is 99.9% (inactive).
Same read-out and setting: for `[O]=[Sn]([CH]1CCCCC1)[CH]1CCCCC1` the value was -90.4% (active).
On the same count and under the same terms, the result for `ClCCN(CCCl)c1nc(Cl)c(C2CC(c3ccccc3)=NN2c2ccccc2)s1` (centres undefined) reads 72.4% (inactive); that for `CC(=O)C1CCC2C3CC=C4CC(OC(=O)Cc5ccc(N(CCCl)CCCl)cc5)CCC4(C)C3CCC12C` (centres undefined), 109% (inactive); that for `Cc1ccccc1O`, 82.6% (inactive).
Still for that read-out and setting: for `O=[N+]([O-])c1ccccc1N1CCNCC1` the value was 84.6% (inactive); for `CC(=O)Nc1ccc(C=C2C(=O)NC(=O)NC2=O)cc1`, 84.5% (inactive).
